High-throughput results from PubChem BioAssay.
PrPC surface inh: inhibitors of human cell surface prion protein PrPC | TR-FRET read-out | inhibition, % at 13.8 µM | 370,000 compounds, 0.43% hits; in the data active = inhibition above about 24%; note: 0% = median of the test wells and 100% = reference compound wells
PfHsp40 yeast: compounds rescuing yeast from Plasmodium falciparum HSP40 toxicity | AID 504582 | 340,000 compounds, 0.68% hits | S. cerevisiae expressing PfHsp40, growth rescue, ATP luminescence | growth rescue, % at 12.5 µM; in the data active = growth rescue above about 28%, passing the limit was not always enough;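 note: yeast W303a lacking pdr1 and pdr3 grown in galactose medium; growth measured after three days at 30 °C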
BH1578 lux ind: quorum light induction in luxS cqsA deficient V. cholerae | AID 588436 | activation, % at 18.7 µM | V. cholerae BH1578 lux reporter, luminescence, 6 h | 350,000 compounds, 0.16% hits; in the data active = activation mostly above about 9.7%, no sharp cut-off
PriA SSB inh: blocks PriA binding to SSB C-terminal tail | AID 1272365 | AlphaScreen SSBct-PriA binding, biotinylated peptide | 430,000 compounds, 0.6% hits | inhibition, % at 33 µM; in the data active = inhibition mostly above about 37%, no sharp cut-off; inactive = mostly below about 20%;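 note: plate controls were negative control peptide for no effect and reference peptide for full effect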
PrP 5UTR inh: inhibition of PrP 5' UTR reporter expression. inhibition, % (no concentration beside the values). 340,000 compounds, 0.35% hits. cell-based PrP 5' UTR mRNA reporter, plate reader; in the data active = inhibition above about 52%; note: 0 = median of the neutral control wells
3CLpro inhibitor: SARS-CoV 3CLpro protease inhibition; P0C6X7; recombinant SARS-CoV 3CLpro, quenched FRET peptide cleavage; inhibition, % at 6 µM; 290,000 compounds, 0.14% hits; in the data active = inhibition above about 12%
PrPC confirm: cell surface PrPC inhibition, TR-FRET confirmation; shares compounds with PrPC surface inh; cell surface PrPC level; inhibition, % at 13.8 µM; 1,500 compounds, 65% hits; AID 743200; in the data active = inhibition above about 25%
LD9 tox: counter-screen for PrPc inhibitors: cytotoxicity in LD9 cells. shares compounds with PrPC surface inh. luminescence viability. inhibition, % at 13.8 µM. 1,500 compounds, 29% hits; in the data active = inhibition above about 9.5%
The depositor's hits bear a star; i = inactive; / = no result given. An excerpt weighted towards active compounds, which were near 1.6% of everything screened.

SMILES | PrPC surface inh | PfHsp40 yeast | BH1578 lux ind | PriA SSB inh | PrP 5UTR inh | 3CLpro inhibitor | PrPC confirm | LD9 tox
CCn1c(O)c(N=NC(=O)CCCCCC(=O)N=Nc2c(O)n(CC)c3ccccc23)c2ccccc21 | / | / | / | -7 | / | / | / | /
CC(C)(C)C(=O)/C(=C/c1ccncc1)n1cncn1 | 34* | -1 | -1 | -5 | -3 | 1 | 1 | 44*
CCc1nc(SCC(=O)OC(C)C)c2ccccc2n1 | 83* | 0 | 0 | -13 | -12 | 2 | 97* | -6
COc1cccc(C(=O)NCc2ccc3c(c2)cc(C)n3C)c1 | 46* | -1 | i | 15 | -29 | -5 | 49* | 0
C=COC(=O)CSc1nc(-c2cccs2)ccc1C#N | 6 | 0 | i | -4 | -109 | 3 | / | /
CC(C)(C)c1csc(NC(=O)c2ccc(Cl)s2)n1 | 40* | -1 | 0 | -26 | -63 | -2 | 45* | -9
Cn1nnnc1SCc1nc2scc(-c3ccc(Cl)cc3)c2c(=O)[nH]1 | 32* | 0 | i | -18 | -30 | 3 | 26* | 6
CCCOP(=O)(OCCC)c1nc(-c2ccccc2)oc1NCc1ccccc1 | 28* | 0 | i | -14 | -8 | 3 | 14 | -6
CCOC(=O)C(C)Sc1nc(-c2cccs2)ccc1C#N (stereo unspecified) | 28* | 0 | i | -26 | -29 | 4 | 43* | -4
COc1ccc(/C=C\C(=O)NCc2ccc3c(c2)cc(C)n3C)cc1OC | 81* | 0 | -2 | 15 | -14 | -8 | 59* | -9
Cn1nnnc1SCc1nc2scc(-c3ccccc3)c2c(=O)[nH]1 | 12 | 0 | i | -1 | -31 | 1 | / | /
Cc1cc(C(=O)N2CC(Oc3nc4c(F)cccc4s3)C2)on1 | / | / | / | -6 | / | / | / | /
C=CCOC(=O)C1=C(C)NC(SCC(=O)N(CC)CC)=C(C#N)C1c1ccccc1 (stereo unspecified) | 29* | 3 | 0 | -15 | -2 | 3 | 35* | 8
Cc1cccc(NS(=O)(=O)c2cc(C(=O)NCc3ccccn3)ccc2C)c1 | 19 | 0 | 0 | 1 | -7 | 0 | / | /
CCS(=O)(=O)N1CCc2ccc(NC(=O)c3ccc(OC)c(OC)c3)cc2C1 | / | / | / | -17 | / | / | / | /
COP(=O)(OC)c1nc(-c2ccccc2)oc1NCc1ccccc1 | 7 | -1 | -4 | 18 | -16 | -2 | / | /
C=CCOC(=O)C1=C(C)NC(SCC(=O)N(CC)CC)=C(C#N)C1c1ccco1 (stereo unspecified) | 3 | 0 | -7 | -3 | -10 | 5 | / | /
CCOc1ccc(C2c3[nH]c4ccccc4c3CCN2C(=O)Cn2cncn2)cc1 (stereo unspecified) | 37* | 0 | i | 8 | -10 | 3 | 34* | -6
CS(=O)(=O)c1ccc(-c2nnc(NC(=O)CCS(=O)(=O)c3ccc(Cl)cc3)o2)cc1 | / | / | / | 4 | / | / | / | /
O=S(=O)(Nc1ccc(Cc2ccncc2)cc1)c1ccc(Br)s1 | 20 | 1 | -6 | -13 | -10 | -3 | / | /
COc1ccc(NC(=O)c2cc(-c3cc(Cl)ccc3OC)n[nH]2)c(OC)c1 | 28* | / | 0 | / | / | / | 19 | 1
Cc1nc(SCC(=O)NNC(=O)c2ccc(F)cc2)c2ccccc2n1 | 82* | 0 | -1 | 3 | -30 | / | 100* | -6
COc1ccc(C(=O)NCc2ccc3c(c2)cc(C)n3C)cc1OC | 45* | -2 | -1 | -1 | 30 | 1 | 8 | -1
Cc1cc(C)c(S(=O)(=O)NCc2ccncc2)c(C)c1 | 40* | -2 | 0 | 2 | -11 | 1 | 35* | 6
CCCCNC(=O)CSc1nc(COc2ccccc2)nc2ccccc12 | 17 | -1 | i | -18 | -10 | 3 | / | /
SMILES | PrPC surface inh | PfHsp40 yeast | BH1578 lux ind | PriA SSB inh | PrP 5UTR inh | 3CLpro inhibitor | PrPC confirm | LD9 tox
Cc1cc2cc(CNC(=O)c3cccc(Br)c3)ccc2n1C | / | / | / | -3 | / | / | / | /
COc1cccc(C2c3[nH]c4ccccc4c3CCN2C(=O)Cn2cncn2)c1OC (stereo unspecified) | 0 | 0 | -1 | 1 | -32 | 1 | / | /
CCCCOCCCNc1ncnc2c1[nH]c1ccccc12 | 31* | 0 | i | -9 | -14 | -4 | 24* | 17*
COc1cc2oc3cc(C#Cc4ccc(N)cc4)ccc3c(=O)c2cc1OC | 5 | -1 | i | -15 | -4 | / | / | /
COc1ccc(OC)c(NC(=O)CCCSc2ccc(NC(C)=O)nn2)c1 | / | / | / | -3 | / | / | / | /
Cc1ccc(NS(=O)(=O)c2cc(C(=O)NCc3ccccn3)ccc2Cl)cc1 | 40* | -1 | i | -15 | -29 | 0 | 35* | -6
CCCc1nc(SCC(=O)Nc2ccc(N3CCOCC3)cc2)c2ccccc2n1 | 18 | -1 | i | -5 | -4 | -1 | / | /
CCCc1nc(SCC(=O)NNC(=O)C2CCCCC2)c2ccccc2n1 | 41* | -1 | i | -18 | -23 | 2 | 110* | -3
Cc1cc2cc(CNC(=O)c3cccs3)ccc2n1C | 35* | 0 | 2 | 17 | -30 | -2 | 17 | 3
Cc1ccc(C(=O)Nc2nc(C(C)(C)C)cs2)s1 | 43* | 7 | 0 | -20 | -66 | 1 | 42* | -11
CCSCCOC(=O)C1=C(C)N(C)C(=O)NC1c1cc(OC)ccc1OC (stereo unspecified) | 43* | 0 | 0 | 6 | -2 | -7 | 30* | -3
O=C(c1ccc(Cn2c(=O)[nH]c3ccccc3c2=O)cc1)N1CC=C(c2ccccc2)CC1 | / | / | / | -10 | / | / | / | /
O=S(=O)(c1ccccc1Br)N1CC(n2ccnn2)C1 | / | / | / | -20 | / | / | / | /
CCCS(=O)(=O)N1CCCc2cc(NC(=O)c3cc(C4CC4)on3)ccc21 | / | / | / | -20 | / | / | / | /
Nc1ccc2c(c1)C(=O)C(=O)c1ccccc1-2 | 64* | 0 | -1 | 14 | -37 | -2 | 61* | 99*
CC1CCc2sc(C(=O)Nc3ccc(C(N)=O)cc3)cc2C1 (stereo unspecified) | 70* | 0 | i | -1 | -64 | 1 | 44* | 0
COc1cc2oc3ccc(C#Cc4ccc(N)cc4)cc3c(=O)c2cc1OC | 26* | -2 | -1 | -1 | -19 | / | 33* | 10.0*
Cn1cc(-c2ccco2)nc1CCNC(=O)Cc1ccc(F)cc1 | / | / | / | -9 | / | / | / | /
CCCc1nc(SCC(=O)NNC(=O)c2ccc(OC)cc2)c2ccccc2n1 | 93* | 0 | 0 | -12 | -23 | -1 | 115* | -13
COc1ccc(CC(=O)NCc2ccc3c(c2)cc(C)n3C)cc1 | -1 | 1 | i | 13 | -7 | -2 | / | /
Cc1ccccc1-c1ccc(N2CCC(C(=O)Nc3ccncc3)CC2)nn1 | / | / | / | -18 | / | / | / | /
O=C(c1c(F)cccc1F)N1CCN(CCn2ccnc2)CC1 | / | / | / | -7 | / | / | / | /
